Laboratory results published in PubChem BioAssay (EPA / NIEHS).
The source made the active and inactive calls. Rule for the calls: active = hit-call score of the fitted dose curve at least 0.9, where 1 is the maximum; inactive = score below 0.9.

Tests used:
Conditions in all cases: mRNA level, 48 h; actives raise or lower the signal
[1] = read-out: Tumor necrosis factor receptor superfamily member 6 (Homo sapiens) (UniProt P25445); test: LTEA_HepaRG_FAS: Life Technologies and Expression Analysis (LTEA) Assay for Fas cell surface death receptor (FAS) using HepaRG (AID 2283447)
In short: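 FAS transcript level was measured by TaqMan qRT-PCR against three housekeeping genes after 48 h chemical exposure. Cells were HepaRG, 0.5% DMSO vehicle, with a top concentration of 100 uM and half-log dilutions over eight points, in duplicate.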

[2] = read-out: Fatty acid synthase (Homo sapiens) (UniProt P49327); test: LTEA_HepaRG_FASN: Life Technologies and Expression Analysis (LTEA) Assay for Fatty Acid Synthase (FASN) using HepaRG (AID 2283448);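 for AC50: differentiated human HepaRG liver cells in serum-free induction medium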
In short: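 Transcript-level assay: HepaRG liver cells are treated for 48 h across an eight-point range topping at 100 uM, and FASN mRNA, normalized to three housekeeping genes, is compared with DMSO controls in both directions.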

[3] = read-out: Cyclin D2 (CCND2), CCND2 (gene 894); test: LTEA_HepaRG_CCND2: Life Technologies and Expression Analysis (LTEA) Assay for Cyclin D2 (CCND2) using HepaRG (AID 2283449)
In short: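 Read-out is CCND2 mRNA level measured by qRT-PCR in human HepaRG liver cells and normalised to three housekeeping genes. Chemicals were applied for 48 h at up to 100 uM, with gain or loss fitted relative to 0.5% DMSO.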

[4] = read-out: Cyclin Dependent Kinase Inhibitor 1A (CDKN1A), CDKN1A (gene 1026); test: LTEA_HepaRG_CDKN1A: Life Technologies and Expression Analysis (LTEA) Assay for Cyclin Dependent Kinase Inhibitor 1A (CDKN1A) using HepaRG (AID 2283450)
In short: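 Differentiated HepaRG cells in serum-free induction medium, exposed 48 h in duplicate to eight half-log concentrations up to 100 uM in 0.5% DMSO. mRNA measured by TaqMan qRT-PCR, normalized to ACTB, GAPDH, POLR2A; bidirectional fit versus DMSO.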

Measured: AC50

Fatty acid synthase (Homo sapiens), sequence (P49327 whole entry, looked up): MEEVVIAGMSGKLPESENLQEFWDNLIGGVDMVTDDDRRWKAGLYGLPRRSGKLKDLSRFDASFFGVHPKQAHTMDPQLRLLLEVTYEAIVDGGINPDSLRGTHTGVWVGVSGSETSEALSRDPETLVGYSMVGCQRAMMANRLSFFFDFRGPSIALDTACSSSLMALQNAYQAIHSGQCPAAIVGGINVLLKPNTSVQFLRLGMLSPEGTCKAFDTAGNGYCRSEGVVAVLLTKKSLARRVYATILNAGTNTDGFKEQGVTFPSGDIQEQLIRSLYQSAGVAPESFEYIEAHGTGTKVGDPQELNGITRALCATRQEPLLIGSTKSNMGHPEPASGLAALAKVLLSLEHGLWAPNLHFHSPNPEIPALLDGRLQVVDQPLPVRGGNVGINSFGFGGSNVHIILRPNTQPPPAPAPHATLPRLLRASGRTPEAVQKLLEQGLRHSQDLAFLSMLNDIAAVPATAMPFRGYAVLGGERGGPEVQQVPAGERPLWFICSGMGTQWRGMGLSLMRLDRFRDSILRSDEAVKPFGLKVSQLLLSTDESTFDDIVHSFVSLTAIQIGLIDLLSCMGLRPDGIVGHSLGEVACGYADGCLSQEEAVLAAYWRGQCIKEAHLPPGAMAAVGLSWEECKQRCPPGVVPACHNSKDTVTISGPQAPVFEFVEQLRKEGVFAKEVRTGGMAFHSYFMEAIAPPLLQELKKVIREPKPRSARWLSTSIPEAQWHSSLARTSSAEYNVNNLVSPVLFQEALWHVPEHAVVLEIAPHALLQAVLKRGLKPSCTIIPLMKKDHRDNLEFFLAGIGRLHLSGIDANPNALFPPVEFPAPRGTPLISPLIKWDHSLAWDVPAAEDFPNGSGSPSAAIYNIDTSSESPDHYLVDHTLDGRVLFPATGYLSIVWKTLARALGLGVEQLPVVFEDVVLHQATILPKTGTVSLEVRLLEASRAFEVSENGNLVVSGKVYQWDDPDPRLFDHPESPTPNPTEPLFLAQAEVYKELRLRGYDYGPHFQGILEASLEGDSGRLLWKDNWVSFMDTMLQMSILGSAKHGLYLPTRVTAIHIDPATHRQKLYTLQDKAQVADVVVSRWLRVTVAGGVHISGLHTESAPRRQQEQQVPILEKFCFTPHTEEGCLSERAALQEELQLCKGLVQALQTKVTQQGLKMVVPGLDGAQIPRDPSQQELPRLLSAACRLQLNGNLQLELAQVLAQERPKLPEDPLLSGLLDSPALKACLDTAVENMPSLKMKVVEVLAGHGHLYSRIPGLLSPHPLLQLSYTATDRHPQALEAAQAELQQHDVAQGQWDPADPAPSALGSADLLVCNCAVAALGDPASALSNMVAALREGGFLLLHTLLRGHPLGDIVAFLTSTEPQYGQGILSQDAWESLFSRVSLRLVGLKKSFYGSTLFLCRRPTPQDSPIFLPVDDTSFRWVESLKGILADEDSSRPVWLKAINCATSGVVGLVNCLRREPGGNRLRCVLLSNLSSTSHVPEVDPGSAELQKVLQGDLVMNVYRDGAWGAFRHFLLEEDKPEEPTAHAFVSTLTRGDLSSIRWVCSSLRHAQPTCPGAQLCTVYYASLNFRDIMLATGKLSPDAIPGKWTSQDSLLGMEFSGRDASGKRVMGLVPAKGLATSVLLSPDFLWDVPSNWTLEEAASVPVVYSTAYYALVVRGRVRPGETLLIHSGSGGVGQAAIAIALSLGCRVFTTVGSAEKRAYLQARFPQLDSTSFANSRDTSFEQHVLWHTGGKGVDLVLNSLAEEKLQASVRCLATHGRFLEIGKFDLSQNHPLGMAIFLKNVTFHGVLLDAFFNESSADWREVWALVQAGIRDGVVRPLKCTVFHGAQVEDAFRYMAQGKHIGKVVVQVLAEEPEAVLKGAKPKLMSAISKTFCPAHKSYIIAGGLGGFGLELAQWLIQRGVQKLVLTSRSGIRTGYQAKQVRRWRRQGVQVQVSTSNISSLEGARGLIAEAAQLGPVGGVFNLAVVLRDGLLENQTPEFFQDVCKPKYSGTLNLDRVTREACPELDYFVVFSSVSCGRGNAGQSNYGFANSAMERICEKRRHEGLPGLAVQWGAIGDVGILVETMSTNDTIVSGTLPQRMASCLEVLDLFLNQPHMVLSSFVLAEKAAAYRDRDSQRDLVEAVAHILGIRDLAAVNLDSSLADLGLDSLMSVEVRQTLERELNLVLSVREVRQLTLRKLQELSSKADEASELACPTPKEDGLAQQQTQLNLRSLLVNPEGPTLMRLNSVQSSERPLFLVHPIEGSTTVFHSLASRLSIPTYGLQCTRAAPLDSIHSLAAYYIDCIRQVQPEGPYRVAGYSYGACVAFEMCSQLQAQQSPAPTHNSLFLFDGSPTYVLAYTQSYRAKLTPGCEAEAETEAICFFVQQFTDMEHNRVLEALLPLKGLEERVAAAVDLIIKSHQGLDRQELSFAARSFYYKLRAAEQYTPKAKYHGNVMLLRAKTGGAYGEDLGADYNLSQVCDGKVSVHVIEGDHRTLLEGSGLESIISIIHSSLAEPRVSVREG

CC(C)=CCC/C(C)=C/CO
inactive: [1] | [2] | [3] | [4]

O=C(NS(=O)(=O)/C=C/c1ccccc1)c1ccc(F)cc1Cl
inactive: [1] | [2] | [3] | [4]

CCCCC(CC)COC(=O)c1ccc(C(=O)OCC(CC)CCCC)cc1 (stereo not given)
inactive: [1] | [2] | [3] | [4]

O=C1CCCCCN1
inactive: [1] | [2] | [3] | [4]

O=C(OC[C@H]1O[C@@H](OC(=O)c2cc(O)c(O)c(OC(=O)c3cc(O)c(O)c(O)c3)c2)[C@H](OC(=O)c2cc(O)c(O)c(OC(=O)c3cc(O)c(O)c(O)c3)c2)[C@@H](OC(=O)c2cc(O)c(O)c(OC(=O)c3cc(O)c(O)c(O)c3)c2)[C@@H]1OC(=O)c1cc(O)c(O)c(OC(=O)c2cc(O)c(O)c(O)c2)c1)c1cc(O)c(O)c(OC(=O)c2cc(O)c(O)c(O)c2)c1
active: [1] 7.03 µM | [2] 15.2 µM
inactive: [3] | [4]

CCCC(=O)OCC
inactive: [1] | [2] | [3] | [4]

CCOC(=O)COc1ccc2c(c1)CC(NCC(O)c1cccc(Cl)c1)CC2 (stereo not given)
inactive: [1] | [2] | [3] | [4]

CCCN(C1CCN(C(=O)C2CCNCC2)CC1)[C@@H]1CCc2ccc(OC)cc2C1
active: [2] 80.6 µM
inactive: [1] | [3] | [4]

O=c1n(CC2CO2)c(=O)n(CC2CO2)c(=O)n1CC1CO1 (stereo not given)
inactive: [2] | [3]
active: [1] 89.1 µM | [4] 58.7 µM

CC(=O)OC[C@H]1O[C@@](COC(C)=O)(O[C@H]2O[C@H](COC(C)=O)[C@@H](OC(C)=O)[C@H](OC(C)=O)[C@H]2OC(C)=O)[C@@H](OC(C)=O)[C@@H]1OC(C)=O
inactive: [1] | [2] | [3] | [4]

COCCOCCOCCOC
inactive: [1] | [2] | [3] | [4]

NC(=O)NO
inactive: [1] | [2] | [3] | [4]

COCCOc1cc2cc(C(=O)NC3CCN(C(C)C)CC3)n(CC(=O)Nc3ccc(Cl)cn3)c2cn1
inactive: [1] | [3] | [4]
active: [2] 32.5 µM

C1=CCCC=CCCC=CCC1
inactive: [1] | [2] | [3] | [4]

Nc1nc2ncc(CNc3ccc(C(=O)N[C@@H](CCC(=O)O)C(=O)O)cc3)nc2c(=O)[nH]1
inactive: [1] | [2] | [3] | [4]

O=P(OC(CCl)CCl)(OC(CCl)CCl)OC(CCl)CCl
inactive: [3]
active: [1] 0.232 µM | [2] 50 µM | [4] 90.8 µM

Clc1nc(Cl)c(Cl)c(Cl)c1Cl
inactive: [1] | [2] | [3] | [4]

Cn1cnc([N+](=O)[O-])c1Sc1ncnc2nc[nH]c12
active: [4] 4.48 µM
inactive: [1] | [2] | [3]

Nc1cccc(N)c1
inactive: [1] | [2] | [3] | [4]

CC(O)CN(CCN(CC(C)O)CC(C)O)CC(C)O (stereo not given)
inactive: [1] | [3] | [4]
active: [2] 12.4 µM

CC1(C)C(=O)N(Br)C(=O)N1Br
inactive: [1] | [2] | [3] | [4]

CCCCC(CC)COC(=O)CCCCCCCCC(=O)OCC(CC)CCCC (stereo not given)
inactive: [1] | [2] | [3] | [4]

O=C(O)c1cccc(Oc2ccccc2)c1
inactive: [1] | [2] | [3] | [4]

O=C1OC(=O)C2C3C=CC(C3)C12 (stereo not given)
inactive: [1] | [2] | [3] | [4]

CC[C@H]1OC(=O)[C@H](C)[C@@H](O[C@H]2C[C@@](C)(OC)[C@@H](O)[C@H](C)O2)[C@H](C)[C@@H](O[C@@H]2O[C@H](C)C[C@H](N(C)C)[C@H]2O)[C@](C)(O)C[C@@H](C)C(=O)[C@H](C)[C@@H](O)[C@]1(C)O
inactive: [1] | [2] | [3] | [4]

Cc1ccc(C)c(O)c1
inactive: [1] | [2] | [3] | [4]

CCn1nc(Cc2ccccc2)cc1C1CCN(C[C@H]2C[C@H](N(C)[C@@H](C(=O)O)C(C)C)C[C@@H]2c2cccc(F)c2)CC1
inactive: [1] | [2] | [3] | [4]

O=C(O)CCN(C1(C(=O)NO)CCCC1)S(=O)(=O)c1ccc(Oc2ccc(F)cc2)cc1
inactive: [1] | [2] | [3] | [4]

CCNc1ccccc1
inactive: [1] | [2] | [3] | [4]

Cn1c(=O)c2c(ncn2C)n(C)c1=O
inactive: [1] | [2] | [3] | [4]

O=C(O)c1cc(N=Nc2ccc(S(=O)(=O)Nc3ccccn3)cc2)ccc1O
inactive: [1] | [2] | [3] | [4]

CNCc1ccc(NC(=O)c2c[nH]c3c2C(=O)CCC3)cc1
inactive: [1] | [2] | [3] | [4]

COc1ccc2sc(C(=O)Nc3nnn[nH]3)c(OC(C)C)c2c1
inactive: [3]
active: [1] 63.8 µM | [2] 89.1 µM | [4] 50 µM

CC(C)CCCCCCCOC(=O)CCCCC(=O)OCCCCCCCC(C)C
inactive: [1] | [2] | [3] | [4]

O=C(O)CC(O)C(=O)O (stereo not given)
inactive: [1] | [2] | [4]

CN(C)c1ccc(N=NS(=O)(=O)O)cc1
inactive: [1] | [2] | [4]

CC(C)=CCCC(C)CCO (stereo not given)
inactive: [1] | [2] | [4]

CCOCCOCCOCCO
inactive: [2] | [4]

COC(=O)c1ccccc1O
inactive: [1] | [2] | [4]

CC(C)CCCCCCOC(=O)c1ccc(C(=O)OCCCCCCC(C)C)c(C(=O)OCCCCCCC(C)C)c1
inactive: [1] | [2] | [3] | [4]

O=C1CCC(N2C(=O)c3ccccc3C2=O)C(=O)N1 (stereo not given)
inactive: [1] | [2] | [3] | [4]

O=C(CCCCCCCCc1cccnc1)N1CCC(C=C(c2ccccc2)c2ccccc2)CC1
active: [1] 50 µM | [2] 50 µM | [4] 27 µM
inactive: [3]

CC/C(=C\C(=N/O)C(N)=O)C(C)[N+](=O)[O-] (stereo not given)
inactive: [1] | [2] | [3] | [4]

CCOCCO
inactive: [1] | [2] | [4]

CCCCCCc1ccc(O)cc1O
inactive: [1] | [2] | [3] | [4]

C1N2CN3CN1CN(C2)C3
inactive: [1] | [2] | [3] | [4]

CCN(C(=O)c1cc(C)cc(OC[C@H](C)Nc2ccncc2)c1)C(C)C
inactive: [4]
active: [1] 8.02 µM | [2] 5.84 µM

CCCCCCCCCCCCc1ccccc1
inactive: [1] | [2] | [4]

CC(=O)c1ccc2c(c1)[C@H](NC(=O)c1ccc(F)cc1)[C@@H](O)C(C)(C)O2
inactive: [1] | [2] | [3] | [4]

C=CC(=C)CCC=C(C)C
inactive: [1] | [2] | [3] | [4]

Cc1[nH]cnc1C[C@H]1CCc2c(C)c3ccccc3n2C1=O
inactive: [4]
active: [1] 69.3 µM | [2] 29.9 µM

CCc1cc(SCc2sc(-c3ccc(C(F)(F)F)cc3)nc2CN2CCN(c3ccc(OC)cc3)CC2)ccc1OCC(=O)O
active: [1] 26.2 µM | [2] 71.3 µM | [4] 85.4 µM

On1ccccc1=S
inactive: [2] | [4]

Cc1ccc(S(=O)(=O)O)cc1C
inactive: [1] | [2] | [4]

CC(C)CCO
inactive: [2] | [3] | [4]

CC(C)=CCC/C(C)=C\CO
inactive: [1] | [2] | [3] | [4]

COC(=O)CC(=O)OC
inactive: [1] | [4]
active: [2] 50 µM

CCOC(=O)CC(CC(=O)OCC)(OC(C)=O)C(=O)OCC
inactive: [1] | [2] | [3] | [4]

CC(=O)OCCC(C)C
inactive: [1] | [2] | [3] | [4]
